Experimental data from PubChem BioAssay (NCI).
This is part of a sample that, as a whole, favours compounds with a hit. Of some 83,000 tested, about 20% had one in any assay.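 Plates (96-well) were seeded with cells, treated with compound at one concentration, and incubated for 48 hours before percent growth was determined.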 Active and inactive are the calls of the source. The calls were made as follows: active = growth percent below 10; inactive = the rest.

Legend:
Test in all cases: NCI-60 one-dose screen, 48 h (100 = growth as untreated, 0 = no growth, -100 = all killed)
Settings in all cases: 10 µM unless noted
HCT-15 colon = system: HCT-15 colon
HT29 colon = system: HT29 colon
SNB-75 CNS = system: SNB-75 CNS
SNB-19 CNS = system: SNB-19 CNS
U251 CNS = system: U251 CNS
PC-3 prostate = system: PC-3 prostate
SK-MEL-5 melanoma = system: SK-MEL-5 melanoma
UACC-62 melanoma = system: UACC-62 melanoma
SK-MEL-28 melanoma = system: SK-MEL-28 melanoma
SK-MEL-2 melanoma = system: SK-MEL-2 melanoma
EKVX NSCLC = system: EKVX NSCLC
SN12C renal = system: SN12C renal
UO-31 renal = system: UO-31 renal
TK-10 renal = system: TK-10 renal
ACHN renal = system: ACHN renal
CAKI-1 renal = system: CAKI-1 renal
CCRF-CEM leukemia = system: CCRF-CEM leukemia
MOLT-4 leukemia = system: MOLT-4 leukemia
A498 renal = system: A498 renal
LOX IMVI melanoma = system: LOX IMVI melanoma

Measured: growth

COc1cc(CC(=O)c2ccc(O)c(OC)c2)ccc1O
inactive: HCT-15 colon 110% | HT29 colon 94.3% | SNB-75 CNS 96.8% | SNB-19 CNS 98.2% | U251 CNS 92.5% | PC-3 prostate 83.1% | SK-MEL-5 melanoma 101% | UACC-62 melanoma 94.8% | SK-MEL-28 melanoma 97.2% | SK-MEL-2 melanoma 106% | EKVX NSCLC 111% | SN12C renal 94.2% | UO-31 renal 87.5% | TK-10 renal 102% | ACHN renal 102% | CAKI-1 renal 98.8% | CCRF-CEM leukemia 94.2% | MOLT-4 leukemia 80%

CCCCCN1C=C/C(=C\C(=O)N(C)c2ccccc2Br)c2ccccc21
inactive: HCT-15 colon 102% | HT29 colon 98.3% | SNB-75 CNS 91.7% | SNB-19 CNS 94.6% | U251 CNS 87.7% | PC-3 prostate 92.1% | SK-MEL-5 melanoma 94.2% | UACC-62 melanoma 81.6% | SK-MEL-28 melanoma 105% | SK-MEL-2 melanoma 109% | EKVX NSCLC 91.2% | SN12C renal 89.2% | UO-31 renal 87.8% | TK-10 renal 99.7% | ACHN renal 104% | CAKI-1 renal 82.2% | CCRF-CEM leukemia 96% | MOLT-4 leukemia 89.3%

Cc1ccc(NC(C(=O)c2ccccc2)c2ccccc2)cc1 (stereo not given)
inactive: HCT-15 colon 86.4% | HT29 colon 46.9% | SNB-75 CNS 66.3% | SNB-19 CNS 47.9% | U251 CNS 29.7% | PC-3 prostate 37.6% | SK-MEL-5 melanoma 22.1% | UACC-62 melanoma 39.1% | SK-MEL-28 melanoma 52.8% | SK-MEL-2 melanoma 36.1% | EKVX NSCLC 20.5% | SN12C renal 50.1% | UO-31 renal 78.9% | TK-10 renal 74.6% | ACHN renal 85% | CAKI-1 renal 66.7% | CCRF-CEM leukemia 65.2% | MOLT-4 leukemia 74.6%

O=C(c1nnc(Nc2ccccc2Br)o1)c1c[nH]c2ccccc12
inactive: HCT-15 colon 80.1% | HT29 colon 100% | SNB-75 CNS 89.2% | SNB-19 CNS 96.8% | U251 CNS 96.9% | PC-3 prostate 87.6% | SK-MEL-5 melanoma 89.5% | UACC-62 melanoma 83% | SK-MEL-28 melanoma 104% | SK-MEL-2 melanoma 110% | EKVX NSCLC 104% | SN12C renal 93.4% | TK-10 renal 112% | ACHN renal 90.8% | CCRF-CEM leukemia 97.5% | MOLT-4 leukemia 106%

COC(=O)C1=C(C(=O)ON)C2C=CC1(C(Cc1ccccc1)Nc1ccccc1)O2 (stereo not given)
active: HCT-15 colon -53.8% | ACHN renal -99.7% | CCRF-CEM leukemia -7.87%
inactive: HT29 colon 37.9% | SNB-75 CNS 106% | SNB-19 CNS 106% | U251 CNS 94.6% | PC-3 prostate 100% | SK-MEL-5 melanoma 104% | UACC-62 melanoma 89.9% | SK-MEL-28 melanoma 65.4% | SK-MEL-2 melanoma 86.7% | EKVX NSCLC 91.9% | SN12C renal 87.4% | UO-31 renal 16.9% | CAKI-1 renal 57.3% | MOLT-4 leukemia 12.9%

COc1ccccc1/C=C1\Oc2cc(OCCN3CCCC3)ccc2C1=O
inactive: HCT-15 colon 39.4% | HT29 colon 14% | SNB-75 CNS 90.5% | SNB-19 CNS 88.9% | U251 CNS 76.1% | PC-3 prostate 83% | SK-MEL-5 melanoma 87.2% | UACC-62 melanoma 97.3% | SK-MEL-28 melanoma 91.8% | SK-MEL-2 melanoma 106% | EKVX NSCLC 85.9% | SN12C renal 88.8% | UO-31 renal 66.3% | TK-10 renal 97.9% | ACHN renal 94.2% | CAKI-1 renal 94.3% | CCRF-CEM leukemia 54.7% | MOLT-4 leukemia 68.7%

CCc1ccc(-c2cn3ccnc3c(-c3ccc4ncn(Cc5ccccc5)c4c3)n2)cc1
inactive: HCT-15 colon 25.3% | HT29 colon 31.2% | SNB-75 CNS 70.7% | SNB-19 CNS 79.1% | U251 CNS 53.9% | PC-3 prostate 49.6% | SK-MEL-5 melanoma 52.1% | UACC-62 melanoma 75.1% | SK-MEL-28 melanoma 80.9% | SK-MEL-2 melanoma 85.2% | EKVX NSCLC 60.3% | SN12C renal 77.5% | UO-31 renal 42.2% | TK-10 renal 84.5% | ACHN renal 55.3% | CAKI-1 renal 52.1% | A498 renal 105% | CCRF-CEM leukemia 50.3% | MOLT-4 leukemia 45.8%

CN1CCN(C(=O)[C@]23CCC(C)(C)C[C@H]2C2=CC[C@@H]4[C@@]5(C)C/C(=C/c6cccnc6)C(=O)C(C)(C)[C@@H]5CC[C@@]4(C)[C@]2(C)CC3)CC1
inactive: HCT-15 colon 41.4% | HT29 colon 33.1% | SNB-75 CNS 82.1% | SNB-19 CNS 65.4% | U251 CNS 44.7% | PC-3 prostate 19.1% | SK-MEL-5 melanoma 49.8% | UACC-62 melanoma 52.8% | SK-MEL-28 melanoma 77.9% | SK-MEL-2 melanoma 81.5% | EKVX NSCLC 78.8% | SN12C renal 57.8% | UO-31 renal 38.6% | TK-10 renal 89.5% | ACHN renal 66% | CAKI-1 renal 66.6% | CCRF-CEM leukemia 33.3% | MOLT-4 leukemia 20.5%

CN[C@@H](C)C(=O)N[C@H]1CCS[C@H]2CC(C)(C)[C@@H](C(=O)N[C@H]3c4ccccc4C[C@H]3OCC#CC#CCO[C@@H]3Cc4ccccc4[C@@H]3NC(=O)[C@H]3N4C(=O)[C@@H](NC(=O)[C@H](C)NC)CCS[C@H]4CC3(C)C)N2C1=O
inactive: HCT-15 colon 109% | HT29 colon 112% | SNB-75 CNS 16.5% | SNB-19 CNS 97.1% | U251 CNS 100% | PC-3 prostate 102% | SK-MEL-5 melanoma 66.2% | UACC-62 melanoma 102% | SK-MEL-28 melanoma 107% | SK-MEL-2 melanoma 73.7% | EKVX NSCLC 121% | SN12C renal 97.8% | UO-31 renal 97.8% | ACHN renal 106% | CCRF-CEM leukemia 25.1% | MOLT-4 leukemia 95.5%

O=C1NN(C(=O)c2ccccc2)C(c2ccc(Cl)c(Cl)c2)=C/C1=C\c1ccc([N+](=O)[O-])cc1
inactive: HCT-15 colon 71.8% | HT29 colon 101% | SNB-75 CNS 65.3% | SNB-19 CNS 58.7% | U251 CNS 69.7% | PC-3 prostate 46.7% | SK-MEL-5 melanoma 86.8% | UACC-62 melanoma 70.3% | SK-MEL-28 melanoma 111% | SK-MEL-2 melanoma 100% | EKVX NSCLC 88.3% | SN12C renal 92.3% | UO-31 renal 61.9% | TK-10 renal 106% | ACHN renal 90.3% | CAKI-1 renal 77.1% | CCRF-CEM leukemia 88.5%

COc1ccc(-c2nc3sccn3c2/C=C/C(=O)c2ccc3c(c2)OCO3)cc1
inactive: HCT-15 colon 59.3% | HT29 colon 85% | SNB-75 CNS 72.3% | SNB-19 CNS 80.6% | U251 CNS 55.1% | PC-3 prostate 58.6% | SK-MEL-5 melanoma 78.7% | UACC-62 melanoma 57.2% | SK-MEL-28 melanoma 105% | SK-MEL-2 melanoma 87.4% | EKVX NSCLC 85.4% | SN12C renal 86.1% | UO-31 renal 73.5% | TK-10 renal 119% | ACHN renal 73.3% | CAKI-1 renal 78.3% | A498 renal 113% | CCRF-CEM leukemia 18.3% | MOLT-4 leukemia 37.3%

CCCCC/C=C/C(C)=C/C1CC(C)C/C=C/CCC(O)C(OC(N)=O)CCC(C)CC(O)C(C)C(=O)O1 (stereo not given)
inactive: HCT-15 colon 89.8% | HT29 colon 96.9% | SNB-75 CNS 98.9% | SNB-19 CNS 183% | U251 CNS 82.1% | PC-3 prostate 73.7% | SK-MEL-5 melanoma 61.4% | UACC-62 melanoma 82% | SK-MEL-28 melanoma 85.7% | SK-MEL-2 melanoma 92.6% | EKVX NSCLC 91.9% | SN12C renal 97.2% | TK-10 renal 100% | ACHN renal 73.1% | CAKI-1 renal 78.9% | A498 renal 71.7%

C=C1C(=O)O[C@H]2[C@H]1CC/C(CNC(=O)c1cccc3ccccc13)=C\CC[C@@]1(C)O[C@@H]21
active: HT29 colon 8.85% | CCRF-CEM leukemia 1.76% | MOLT-4 leukemia 4.8%
inactive: HCT-15 colon 10.2% | SNB-75 CNS 82.6% | SNB-19 CNS 66.4% | U251 CNS 59% | PC-3 prostate 53.7% | SK-MEL-5 melanoma 60.1% | UACC-62 melanoma 31.4% | SK-MEL-28 melanoma 41.2% | SK-MEL-2 melanoma 70.7% | EKVX NSCLC 65.9% | SN12C renal 25% | UO-31 renal 37.9% | TK-10 renal 34.8% | ACHN renal 11.6% | CAKI-1 renal 40% | A498 renal 81.8%

O=C(NNc1nc2c(F)cccc2n2cccc12)c1cnccn1
inactive: HCT-15 colon 26.3% | HT29 colon 24.3% | SNB-75 CNS 74.3% | SNB-19 CNS 23.9% | U251 CNS 18.7% | PC-3 prostate 36.2% | SK-MEL-2 melanoma 48.7% | EKVX NSCLC 18.5% | SN12C renal 34.3% | TK-10 renal 48.9% | CAKI-1 renal 17.6% | A498 renal 54.3% | CCRF-CEM leukemia 10.8%
active: SK-MEL-5 melanoma 5.96% | LOX IMVI melanoma -32.6% | SK-MEL-28 melanoma 8.95% | UO-31 renal 8.05% | ACHN renal 4.68%

Cc1cccc(-c2cn3ccnc3c(-c3ccc4ncn(Cc5ccccc5)c4c3)n2)c1
inactive: HCT-15 colon 64.8% | HT29 colon 58% | SNB-75 CNS 78.3% | SNB-19 CNS 97.4% | U251 CNS 80.6% | PC-3 prostate 75.2% | SK-MEL-5 melanoma 89.9% | UACC-62 melanoma 97.5% | SK-MEL-28 melanoma 101% | SK-MEL-2 melanoma 93.7% | EKVX NSCLC 77.7% | SN12C renal 95.3% | UO-31 renal 58.3% | TK-10 renal 110% | ACHN renal 87.6% | A498 renal 77.9% | CCRF-CEM leukemia 78.9% | MOLT-4 leukemia 63.1%

Cc1ccc(-n2cc(-c3ccccc3)c3c2N=NN2CCN=C32)cc1
inactive: HCT-15 colon 101% | HT29 colon 110% | SNB-75 CNS 72.1% | SNB-19 CNS 92.2% | U251 CNS 99.1% | PC-3 prostate 86.4% | SK-MEL-5 melanoma 99.1% | UACC-62 melanoma 82.3% | SK-MEL-28 melanoma 109% | SK-MEL-2 melanoma 103% | EKVX NSCLC 87.5% | SN12C renal 96% | TK-10 renal 141% | CAKI-1 renal 68.7% | CCRF-CEM leukemia 101% | MOLT-4 leukemia 97.3%

O=C1c2cccc3c(-c4ccc5c(c4)ncn5C4CCCCC4)ccc(c23)C(=O)N1c1nc2ccccc2s1
inactive: HCT-15 colon 59.5% | HT29 colon 84% | SNB-75 CNS 75.2% | SNB-19 CNS 94.6% | U251 CNS 86.9% | PC-3 prostate 73.2% | SK-MEL-5 melanoma 74.6% | UACC-62 melanoma 73% | SK-MEL-28 melanoma 96.6% | SK-MEL-2 melanoma 81.4% | EKVX NSCLC 76.4% | SN12C renal 83.7% | UO-31 renal 56.3% | TK-10 renal 99.6% | ACHN renal 84.7% | CAKI-1 renal 72.8% | A498 renal 121% | CCRF-CEM leukemia 83% | MOLT-4 leukemia 81.1%
